Outcome data for 21 compounds are collected here from PubChem BioAssay (EPA / NIEHS).

The source made the active and inactive calls. The calls were made as follows: active = hit-call score of the fitted dose curve at least 0.9, where 1 is the maximum; inactive = score below 0.9.

Read-out in this assay: succinate dehydrogenase complex iron sulfur subunit B (SDHB), SDHB (gene 6390)
Kind of assay: LTEA_HepaRG_SDHB: Life Technologies and Expression Analysis (LTEA) Assay for succinate dehydrogenase complex iron sulfur subunit B (SDHB) using HepaRG (AID 2283528). To be noted: mRNA level, 48 h; actives raise or lower the signal. The method, boiled down:
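SDHB transcript level read by TaqMan qRT-PCR, housekeeping-normalised (ACTB, GAPDH, POLR2A), after 48 h chemical treatment of plated HepaRG cells; eight concentrations top 100 uM, half-log steps, 0.5% DMSO, duplicates; fitted both directions against DMSO.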
As for `S=c1[nH]c2ccccc2s1`, the outcome was inactive.
For the compound `Oc1ccccc1O`, the compound was called inactive.
`CCc1cc(C2=C(C(=O)O)N(c3ccccc3C(F)(F)F)S(=O)(=O)c3ccccc32)cc2c1OCO2`: the call was inactive.
The result for `CC(C)(C)c1ccccc1` reads “inactive”; that for `COc1ccc(C(=O)Nc2nc3ccccc3c(NCc3ccccc3)c2C#N)cc1`, “inactive”; that for `CCCC[C@H]1CN(CC2CCOCC2)C(=O)OC12CCN(C1(C)CCN(C(=O)c3c(C)ncnc3C)CC1)CC2`, “inactive”.
The result for `O=C1NC(=O)C(c2ccccc2)(c2ccccc2)N1` reads “inactive”.
Turning to `CCc1nc(N)nc(N)c1-c1ccc(Cl)cc1`, the compound was classed as inactive.
As for `O=C1O[C@H]([C@H](O)CO)C(O)=C1O`, the entry is “inactive”.
In the case of `O=C(Oc1ccccc1)c1cccc(C(=O)Oc2ccccc2)c1`, the result was inactive.
Consider `O=C(NS(=O)(=O)/C=C/c1cccs1)c1ccc(F)cc1Br`, for which the compound was classed as inactive.
In the case of `Nc1nc(=S)c2[nH]cnc2[nH]1`, the compound was called inactive.
As for `CC(N)=O`, the entry is “inactive”; as for `COC(=O)[C@H]1[C@H]2C[C@@H]3c4[nH]c5cc(OC)ccc5c4CCN3C[C@H]2C[C@@H](OC(=O)c2cc(OC)c(OC)c(OC)c2)[C@@H]1OC`, “inactive”; as for `CCCCCCCCCC[N+](C)(C)[O-]`, “inactive”.
Regarding `CC(COCC(C)OC(=O)c1ccccc1)OC(=O)c1ccccc1` (stereo unspecified), the compound was classed as inactive.
The result for `C/C=C/C=C/C(=O)O` reads “inactive”.
Regarding `CC(C)c1cccc(C(C)C)c1NC(=O)NS(=O)(=O)c1cc(C(C)(C)O)co1`, the call was inactive.
As for `NC(=Nc1ccccc1)Nc1ccccc1`, the entry is “inactive”; as for `CC(C)(O)c1ccc(CNC(=O)c2cccnc2Oc2ccc(F)cc2)cc1`, “inactive”.
The result for `O=Cc1ccccc1C=O` reads “inactive”.
